According to PubChem BioAssay AID1159580 (chemical genetic matrix, 2015):
In all, about 5,500 compounds went through this assay and about 2,000 (36%) were called active. Inconclusive results (about 18%) are left out. Cut-off read from the data, not from the text of the source: active = normalized growth mostly below about 0.91 (no sharp cut-off); inconclusive = no clear call, values can overlap the other calls; inactive = mostly above about 0.92. Some of the results follow.

Test: chemical genetic growth profiling, strain panel (AID 1159580);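 note: tested at 20 µM; growth read once vehicle control cultures reached saturation at 30 °C; 1 = growth at the plate median or of vehicle wells; lower values mean less growth of the strain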
Details: S. cerevisiae deletion strains, growth OD
[1] = locus YDL101C, strain DUN1, stronger effect = lower value
[2] = locus YHR030C, strain SLT2, stronger effect = lower value

Measured: normalized growth

O=S(=O)(Nc1ccccc1Sc1c(Cl)cncc1Cl)c1ccc(Cl)cc1
inactive: locus YAR019C, strain CDC15, stronger effect = lower value 0.981 | locus YBL105C, strain PKC1, stronger effect = lower value 0.987 | locus YBR135W, strain CKS1, stronger effect = lower value 0.985 | locus YBR136W, strain MEC1, stronger effect = lower value 0.987 | locus YBR160W, strain CDC28, stronger effect = lower value 0.988 | locus YDL017W, strain CDC7, stronger effect = lower value 0.986 | locus YDL028C, strain MPS1, stronger effect = lower value 0.995 | [1] 0.973 | locus YDL108W, strain KIN28, stronger effect = lower value 0.985 | locus YDL132W, strain cdc53, stronger effect = lower value 0.974 | locus YDL214C, strain PRR2, stronger effect = lower value 1 | locus YDR052C, strain DBF4, stronger effect = lower value 0.984 | locus YDR054C, strain cdc34, stronger effect = lower value 0.974 | locus YDR226W, strain ADK1, stronger effect = lower value 0.985 | locus YDR477W, strain SNF1, stronger effect = lower value 0.99 | locus YER123W, strain YCK3, stronger effect = lower value 1 | locus YER133W, strain GLC7, stronger effect = lower value 1 | locus YFL009W, strain cdc4, stronger effect = lower value 0.98 | locus YFL029C, strain CAK1, stronger effect = lower value 0.985 | locus YFR003C, strain YPI1, stronger effect = lower value 0.98 | locus YFR019W, strain FAB1, stronger effect = lower value 0.998 | locus YFR028C, strain CDC14, stronger effect = lower value 0.986 | locus YGR040W, strain KSS1, stronger effect = lower value 0.993 | locus YGR052W, strain FMP48, stronger effect = lower value 1.07 | locus YGR092W, strain DBF2, stronger effect = lower value 0.988 | [2] 1.13 | locus YHR079C, strain IRE1, stronger effect = lower value 1 | locus YHR082C, strain KSP1, stronger effect = lower value 1.27 | locus YHR205W, strain SCH9, stronger effect = lower value 0.981 | locus YIL147C, strain SLN1, stronger effect = lower value 0.988 | locus YJL095W, strain BCK1, stronger effect = lower value 0.974 | locus YJL128C, strain PBS2, stronger effect = lower value 0.916 | locus YJL157C, strain FAR1, stronger effect = lower value 0.997 | locus YJR016C, strain ILV3, stronger effect = lower value 0.974 | locus YJR066W, strain TOR1 (second series), stronger effect = lower value 1 | locus YJR066W, strain TOR1, stronger effect = lower value 1.26 | locus YKL048C, strain ELM1, stronger effect = lower value 0.955 | locus YKL067W, strain YNK1, stronger effect = lower value 0.978 | locus YKL101W, strain HSL1, stronger effect = lower value 0.958 | locus YKL193C, strain SDS22, stronger effect = lower value 0.977 | locus YKL203C, strain TOR2, stronger effect = lower value 1.06 | locus YLR113W, strain HOG1, stronger effect = lower value 0.995 | locus YLR133W, strain CKI1, stronger effect = lower value 0.979 | locus YLR403W, strain SFP1, stronger effect = lower value 1 | locus YML070W, strain DAK1, stronger effect = lower value 0.995 | locus YMR001C, strain CDC5, stronger effect = lower value 0.984 | locus YMR205C, strain PFK2 (second series), stronger effect = lower value 0.998 | locus YMR277W, strain FCP1, stronger effect = lower value 0.978 | locus YNL006W, strain LST8, stronger effect = lower value 0.982 | locus YNL020C, strain ARK1, stronger effect = lower value 0.978 | locus YNL161W, strain CBK1, stronger effect = lower value 0.98 | locus YNL183C, strain NPR1, stronger effect = lower value 0.961 | locus YNL207W, strain RIO2, stronger effect = lower value 0.985 | locus YNL222W, strain SSU72, stronger effect = lower value 0.994 | locus YNL307C, strain MCK1 (second series), stronger effect = lower value 0.978 | locus YOL078W, strain AVO1, stronger effect = lower value 0.96 | locus YOL136C, strain PFK27, stronger effect = lower value 1 | locus YOR061W, strain CKA2, stronger effect = lower value 0.991 | locus YOR119C, strain RIO1, stronger effect = lower value 1.01 | locus YOR231W, strain MKK1, stronger effect = lower value 0.998 | locus YOR329C, strain SCD5, stronger effect = lower value 0.989 | locus YPL031C, strain PHO85, stronger effect = lower value 0.995 | locus YPL153C, strain RAD53, stronger effect = lower value 0.994 | locus YPL204W, strain HRR25, stronger effect = lower value 1 | locus YPL209C, strain IPL1, stronger effect = lower value 0.99 | locus YPL256C, strain CLN2, stronger effect = lower value 0.97 | locus YPR025C, strain CCL1, stronger effect = lower value 0.992 | locus YPR106W, strain ISR1, stronger effect = lower value 0.968 | locus YPR111W, strain DBF20, stronger effect = lower value 0.959 | strain NNK1, stronger effect = lower value 0.963 | strain TSCII, stronger effect = lower value 0.985

NNC(=O)c1cccnc1Oc1ccccc1
inactive: locus YAL013W, strain DEP1, stronger effect = lower value 1.01 | locus YBR229C, strain ROT2, stronger effect = lower value 0.998 | [1] 1.03 | locus YDR150W, strain NUM1, stronger effect = lower value 1.04 | locus YEL061C, strain CIN8, stronger effect = lower value 1.02 | locus YGR078C, strain PAC10, stronger effect = lower value 1.02 | [2] 1.11 | locus YHR087W, strain rtc3, stronger effect = lower value 1.02 | locus YJR043C, strain POL32, stronger effect = lower value 1.01 | locus YJR075W, strain HOC1, stronger effect = lower value 1.03 | locus YKL190W, strain CNB1, stronger effect = lower value 1.02 | locus YLR039C, strain RIC1, stronger effect = lower value 1.12 | locus YLR058C, strain SHM2 (second series), stronger effect = lower value 1 | locus YLR085C, strain ARP6, stronger effect = lower value 1.12 | locus YLR262C, strain YPT6, stronger effect = lower value 1.01 | locus YML094W, strain GIM5, stronger effect = lower value 1.03 | locus YMR219W, strain ESC1, stronger effect = lower value 1.02 | locus YMR263W, strain SAP30, stronger effect = lower value 1.02 | locus YNL153C, strain GIM3, stronger effect = lower value 1.01 | locus YNL298W, strain CLA4 (second series), stronger effect = lower value 1.08 | locus YNL322C, strain KRE1, stronger effect = lower value 1.01 | locus YNR030W, strain Alg12, stronger effect = lower value 1.03 | locus YPL055C, strain LGE1, stronger effect = lower value 1.02 | locus YPL241C, strain CIN2, stronger effect = lower value 1.04 | locus YPR135W, strain CTF4, stronger effect = lower value 1.14
